Measured values as given in PubChem BioAssay (Tox21).
Inconclusive results are not listed. Activity calls are given as the source filed them. Unless noted, calls follow the shape of the full dose curve.

Tests used:
[1] = Nuclear factor erythroid 2-related factor 2/antioxidant responsive element (Nrf2/ARE) small molecule agonists: qHTS cell viability counter screen in human keratinocytes (AID 1919968; active = well fitted curve in the direction sought with a large enough effect in the repeat runs; an effect the other way counts as inactive or inconclusive; also: nearly all actives have a fitted effect of over 55% in size)
How it was run: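 Cytotoxicity was multiplexed with the Nrf2/ARE luciferase assay in the same wells. Stably transfected HaCaT keratinocytes were treated with test compounds for 23 h at 37 C. Cell viability was then measured by CellTiter-Fluor fluorescence.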

[2] = Nuclear factor erythroid 2-related factor 2/antioxidant responsive element (Nrf2/ARE) small molecule agonists: luciferase reporter gene qHTS assay in human keratinocytes (AID 1919969); also: nearly all actives have a fitted effect of over 35% in size
[3] = biological target: Gonadotropin-releasing hormone receptor (Homo sapiens) (UniProt P30968); assay: Human gonadotropin-releasing hormone receptor (GnRHR) small molecule agonists, calcium flux assay in GnRHR-HEK293 cells (AID 1920063); also: nearly all actives have a fitted effect of over 35% in size
Chain of Gonadotropin-releasing hormone receptor (Homo sapiens) (P30968 whole entry, looked up): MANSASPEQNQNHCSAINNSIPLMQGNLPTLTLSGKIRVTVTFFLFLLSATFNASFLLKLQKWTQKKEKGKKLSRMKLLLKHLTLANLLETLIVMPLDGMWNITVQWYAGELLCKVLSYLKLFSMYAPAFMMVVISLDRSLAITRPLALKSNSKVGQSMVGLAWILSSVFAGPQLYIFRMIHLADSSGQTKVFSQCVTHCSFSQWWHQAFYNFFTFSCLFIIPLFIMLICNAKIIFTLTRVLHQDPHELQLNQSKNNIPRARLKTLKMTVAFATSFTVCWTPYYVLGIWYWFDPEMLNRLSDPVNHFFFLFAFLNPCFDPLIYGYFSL
How it was run: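 Agonist activity was measured as intracellular calcium flux in HEK293 cells engineered to stably express human GnRHR. After dye loading for 1 hour at 37 C, compounds in DMSO were added and fluorescence was followed for 3 minutes.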

[4] = biological target: KiSS-1 receptor (Homo sapiens) (UniProt Q969F8); assay: Human kisspeptin (KISS1R) small molecule agonists, calcium flux assay in KISS1R-HEK293 cells (AID 1920064; active = well fitted curve in the direction sought with a large enough effect in the repeat runs; an effect the other way counts as inactive or inconclusive)
Chain of KiSS-1 receptor (Homo sapiens) (Q969F8 whole entry, looked up): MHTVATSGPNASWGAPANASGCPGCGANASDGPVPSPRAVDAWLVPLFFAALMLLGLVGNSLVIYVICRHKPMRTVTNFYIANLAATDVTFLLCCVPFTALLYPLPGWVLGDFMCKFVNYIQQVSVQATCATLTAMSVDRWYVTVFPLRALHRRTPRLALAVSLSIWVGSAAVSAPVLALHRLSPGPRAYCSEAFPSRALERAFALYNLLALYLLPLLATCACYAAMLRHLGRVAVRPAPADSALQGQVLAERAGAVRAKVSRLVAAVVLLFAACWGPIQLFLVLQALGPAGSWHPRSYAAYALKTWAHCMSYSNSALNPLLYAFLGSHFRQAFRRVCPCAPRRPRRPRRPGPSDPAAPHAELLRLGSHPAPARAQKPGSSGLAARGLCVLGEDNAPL
How it was run: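 Agonist activity is monitored as intracellular calcium rise in engineered HEK293 cells carrying human KISS1R. Cells are dye-loaded for 1 h at 37 C before compound addition, and fluorescence is recorded for 3 min.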

[5] = p53 small molecule agonists, cell-based qHTS assay with human liver microsomes (AID 1963577)
How it was run: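 Fluorescence of the beta-lactamase reporter in p53RE-bla cells, detected with LiveBLAzer substrate (2 h, room temperature, dark), served as the read-out after 16 h compound exposure at 37 C with human liver microsomes and NADPH, each 0.5 mg/mL final.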

[6] = p53 small molecule agonists, cell-based qHTS assay with rat liver microsomes (AID 1963578)
How it was run: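 Cells carrying a p53 response element–beta-lactamase reporter were plated and rested 5 h, then dosed with compound in DMSO plus rat liver microsomes and NADPH, each at 0.5 mg/mL final. After 16 h at 37 C, LiveBLAzer substrate was added for 2 h.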

[7] = p53 small molecule agonists, cell-based qHTS assay with human liver microsomes: qHTS cell viability counter screen (AID 1963579); also: nearly all actives have a fitted effect of over 45% in size
How it was run: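 Cytotoxicity counter screen: p53RE-bla, 4,000 cells/well; 5 h settle, 37 C/5% CO2; cpd + HLM 0.5 mg/mL + NADPH 0.5 mg/mL (final); 16 h, 37 C; CellTiter-Glo, 30 min RT, luminescence.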

[8] = p53 small molecule agonists, cell-based qHTS assay with rat liver microsomes: qHTS cell viability counter screen (AID 1963580); also: nearly all actives have a fitted effect of over 45% in size
How it was run: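 Counter screen for cytotoxicity under metabolic activation: rat liver microsomes and NADPH, 0.5 mg/mL final each, added with compounds to p53RE-bla HCT-116 cells; 16 h at 37 C, then ATP luminescence read.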

[9] = p53 small molecule agonists, cell-based qHTS assay: qHTS cell viability counter screen (AID 1963581); also: nearly all actives have a fitted effect of over 45% in size
How it was run: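 Viability was counter-screened in parallel with the p53 agonist reporter by measuring intracellular ATP luminescence in the same HCT-116 p53RE-bla wells after 16 h compound treatment at 37 C.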

[10] = p53 small molecule agonists, cell-based qHTS assay (AID 1963582; active = well fitted activation curve with a large enough effect in the signal ratio in the repeat runs, not every such curve was filed as active; the % refers to the signal ratio)
How it was run: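 Cells carrying a p53-responsive bla reporter are treated with test compounds for 16 h at 37 C; beta-lactamase activity is then detected with LiveBLAzer B/G FRET substrate after 2 h at room temperature.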

[11] = biological target: 5-hydroxytryptamine receptor 2A (Homo sapiens) (UniProt P28223); assay: 5-hydroxytryptamine receptor 2A (HTR2A) small molecule antagonists, cell-based qHTS assay (AID 1963586); also: nearly all actives have a fitted effect of over 45% in size
Chain of 5-hydroxytryptamine receptor 2A (Homo sapiens) (P28223 whole entry, looked up): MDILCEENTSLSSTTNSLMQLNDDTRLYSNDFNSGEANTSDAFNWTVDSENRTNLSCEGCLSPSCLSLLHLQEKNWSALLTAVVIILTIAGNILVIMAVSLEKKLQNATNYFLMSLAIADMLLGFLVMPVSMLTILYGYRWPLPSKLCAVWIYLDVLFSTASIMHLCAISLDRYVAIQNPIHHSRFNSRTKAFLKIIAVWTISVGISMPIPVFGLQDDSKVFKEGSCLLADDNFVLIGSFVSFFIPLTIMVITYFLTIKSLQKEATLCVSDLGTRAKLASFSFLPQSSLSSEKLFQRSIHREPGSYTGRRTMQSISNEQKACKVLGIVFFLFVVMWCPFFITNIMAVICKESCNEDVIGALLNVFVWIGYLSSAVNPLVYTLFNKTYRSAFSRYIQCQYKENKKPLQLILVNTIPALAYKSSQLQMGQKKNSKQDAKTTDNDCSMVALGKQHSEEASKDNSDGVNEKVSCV
How it was run: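 CHO cells stably expressing human HTR2A were plated for 18 h at 37 C, then loaded with calcium dye for 1 h. Compounds were preincubated 5 min at room temperature before DOI (4 nM solution) was added. Kinetic fluorescence was read for 3 min.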

[12] = biological target: 5-hydroxytryptamine receptor 2A (Homo sapiens) (UniProt P28223); assay: 5-hydroxytryptamine receptor 2A (HTR2A) small molecule agonists, cell-based qHTS assay (AID 1963587); also: nearly all actives have a fitted effect of over 30% in size
How it was run: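 HTR2A-CHO cells, plated 18 h at 37 C/5% CO2, dye-loaded 1 h at 37 C; compounds in DMSO added by pin tool (agonist mode). Intracellular calcium flux read as kinetic fluorescence on FDSS over 2 min at 1 s intervals.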

[13] = biological target: Muscarinic acetylcholine receptor M1 (Homo sapiens) (UniProt P11229); assay: Cholinergic receptor muscarinic 1 (CHRM1) small molecule antagonists, cell-based qHTS assay (AID 1963588); also: nearly all actives have a fitted effect of over 40% in size
Chain of Muscarinic acetylcholine receptor M1 (Homo sapiens) (P11229 whole entry, looked up): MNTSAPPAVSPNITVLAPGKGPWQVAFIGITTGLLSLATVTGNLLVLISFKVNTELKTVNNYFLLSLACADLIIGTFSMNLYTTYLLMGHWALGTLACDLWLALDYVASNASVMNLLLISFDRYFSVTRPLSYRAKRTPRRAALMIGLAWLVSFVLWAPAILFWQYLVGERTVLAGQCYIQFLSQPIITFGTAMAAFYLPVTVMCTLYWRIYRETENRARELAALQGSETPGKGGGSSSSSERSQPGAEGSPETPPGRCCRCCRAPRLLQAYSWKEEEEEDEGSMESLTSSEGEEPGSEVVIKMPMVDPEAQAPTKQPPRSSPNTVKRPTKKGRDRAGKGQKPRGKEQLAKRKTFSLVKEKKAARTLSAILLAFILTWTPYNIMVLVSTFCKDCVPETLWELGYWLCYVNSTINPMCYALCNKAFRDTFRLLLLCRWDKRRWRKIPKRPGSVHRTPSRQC
How it was run: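 Compounds were tested at 15 concentrations in three independent runs. Dye-loaded CHRM1-CHO cells were exposed 5 min at room temperature before stimulation by acetylcholine added at 50nM. Intracellular calcium was read kinetically on FDSS for 3 min.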

[14] = biological target: Muscarinic acetylcholine receptor M1 (Homo sapiens) (UniProt P11229); assay: Cholinergic receptor muscarinic 1 (CHRM1) small molecule agonists, cell-based qHTS assay (AID 1963589); also: nearly all actives have a fitted effect of over 35% in size
How it was run: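 Cells were plated and incubated 18 h at 37 C/5% CO2, loaded with calcium dye for 1 h at 37 C, then treated with compounds in DMSO. Fluorescence was recorded kinetically at 1 sec intervals.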

[15] = cAMP Responsive Elements (CRE) small molecule agonists, cell-based qHTS assay (AID 1963590)
How it was run: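 Cells carrying a CRE-driven beta-lactamase reporter (HEK 293T) are seeded, incubated overnight (18 h), and treated with test compounds for 3 h at 37 C; reporter activity is then detected with a FRET substrate after 2 h at room temperature.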

[16] = cAMP Responsive Elements (CRE) small molecule antagonists, cell-based qHTS assay (AID 1963591; active = well fitted inhibition curve with a large enough effect in the signal ratio in the repeat runs, not every such curve was filed as active; the % refers to the signal ratio)
How it was run: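 Cells (CRE-bla HEK 293T, DMEM with 10% dialyzed FBS and 25 mM HEPES) are seeded and incubated 18 h. Compounds are added with NKH477 agonist at 0.25 uM final for 3 h, then FRET substrate for 2 h.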

[17] = biological target: Beta-2 adrenergic receptor (Homo sapiens) (UniProt P07550); assay: Adrenergic beta2 receptor (ADRB2) small molecule antagonists, cell-based qHTS assay (AID 1963592); also: series mostly up to about 92 µM; nearly all actives have a fitted effect of over 50% in size
Chain of Beta-2 adrenergic receptor (Homo sapiens) (P07550 whole entry, looked up): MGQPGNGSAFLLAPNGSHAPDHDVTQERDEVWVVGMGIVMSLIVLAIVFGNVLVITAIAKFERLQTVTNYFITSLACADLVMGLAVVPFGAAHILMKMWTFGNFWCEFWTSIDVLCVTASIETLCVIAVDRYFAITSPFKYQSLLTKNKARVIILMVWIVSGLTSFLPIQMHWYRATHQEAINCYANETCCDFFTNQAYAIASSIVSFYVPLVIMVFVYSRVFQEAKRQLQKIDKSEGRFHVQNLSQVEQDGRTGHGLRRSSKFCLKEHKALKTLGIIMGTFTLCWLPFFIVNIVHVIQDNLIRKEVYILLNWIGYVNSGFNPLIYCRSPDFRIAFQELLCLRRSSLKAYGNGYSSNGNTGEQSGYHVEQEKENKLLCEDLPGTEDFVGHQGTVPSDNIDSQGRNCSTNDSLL
How it was run: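 Assay format: CHO-ADRB2 cells, 18-20hr seeding at 37C/5% CO2, then compound plus 1nM isoproterenol agonist mix for 0.5hr RT. Homogeneous time-resolved fluorescence cAMP detection after 1hr, expressed as 665/615 nm ratio.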

[18] = biological target: D(2) dopamine receptor (Homo sapiens) (UniProt P14416); assay: Dopamine D2 receptor (DRD2) small molecule agonists, cell-based qHTS assay (AID 1963594); also: nearly all actives have a fitted effect of over 35% in size
Chain of D(2) dopamine receptor (Homo sapiens) (P14416 whole entry, looked up): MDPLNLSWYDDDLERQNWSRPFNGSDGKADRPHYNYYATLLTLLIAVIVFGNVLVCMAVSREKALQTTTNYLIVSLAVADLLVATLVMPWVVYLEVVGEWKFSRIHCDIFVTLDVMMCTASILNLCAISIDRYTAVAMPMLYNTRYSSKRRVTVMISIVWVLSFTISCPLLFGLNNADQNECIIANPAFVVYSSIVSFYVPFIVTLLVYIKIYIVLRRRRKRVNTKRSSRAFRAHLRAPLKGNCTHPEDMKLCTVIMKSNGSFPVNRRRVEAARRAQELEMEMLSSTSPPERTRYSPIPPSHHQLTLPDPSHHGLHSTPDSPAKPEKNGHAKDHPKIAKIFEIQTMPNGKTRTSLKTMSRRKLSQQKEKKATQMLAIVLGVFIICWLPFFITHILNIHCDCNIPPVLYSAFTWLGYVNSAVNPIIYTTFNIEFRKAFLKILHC
How it was run: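 HEK293 cells stably expressing DRD2 were cultured 24 h at 37 C, then given Ro20-1724 (0.1 mM final) and compounds for 10 min at room temperature. NKH477 (200nM) was then added for 30 min. cAMP was read by HTRF.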

[19] = biological target: D(2) dopamine receptor (Homo sapiens) (UniProt P14416); assay: Dopamine D2 receptor (DRD2) small molecule antagonists, cell-based qHTS assay (AID 1963595; active = well fitted inhibition curve with a large enough effect in the signal ratio in the repeat runs, with a control signal flat; the % refers to the signal ratio)
How it was run: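 Cells were plated and grown for 24 h at 37 °C. Ro20-1724 (0.1 mM final) went in first, then compound for 10 min. NKH477 (200 nM) with quinpirole (12 nM) followed for 30 min at RT, then HTRF detection reagents for 1 h.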

[20] = biological target: Beta-2 adrenergic receptor (Homo sapiens) (UniProt P07550); assay: Adrenergic beta2 receptor (ADRB2) small molecule agonists, cell-based qHTS assay (AID 1963593);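 also: CHO cells stably overexpressing human ADRB2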
How it was run: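 CHO cells stably over-expressing ADRB2 were plated overnight at 37C, then dosed with compounds plus a stimulation mix containing 100uM IBMX and 25uM Ro-20-1724 for 0.5hr at room temperature. cAMP was measured by HTRF competition, 1hr.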

Measured: Potency

O=[N+]([O-])c1cccc(I)c1
not listed: [20]
inactive: all other assays above

CC(C)(C)NCC(O)COc1cccc2c1C[C@H](O)[C@H](O)C2 (some centres undefined)
not listed: [11] | [12] | [13] | [14] | [17] | [18] | [20]
inactive: all other assays above

CCCc1nn(C)c2c(=O)[nH]c(-c3cc(S(=O)(=O)N4CCN(C)CC4)ccc3OCC)nc12
not listed: [11] | [12] | [13] | [14]
inactive: all other assays above

OCCCCC(O)CO (centres undefined)
not listed: [16]
inactive: all other assays above

Cc1cc(C)c(NC(=O)CN(CC(=O)O)CC(=O)O)c(C)c1Br
not listed: [13] | [15] | [18] | [19]
inactive: all other assays above

O=C(O)c1ccc[n+]([O-])c1
not listed: [10] | [11] | [20]
inactive: all other assays above

CC1c2ccccc2CN1NC(=O)c1ccc(Cl)c(S(N)(=O)=O)c1 (centres undefined)
not listed: [20]
inactive: all other assays above
